Values joined by “and” are separate entries in the source; they are usually repeats but may differ in a detail not shown here. Identical values can stand only once. Records with an inconclusive call do not appear. Active and inactive are the calls of the source. Unless noted, the call rests on the fitted dose curve; in most records, active means well fitted curve in the direction sought with a large enough effect; inconclusive means small, poorly fitted or top-dose-only effect, or another doubt; inactive means no such curve, though single readings can be large; an effect the other way counts as inactive or inconclusive.
Tests used:
[1] = Cell Viability - N2a (AID 540); conditions: N2a mouse neuroblastoma cell viability; activity change, negative = cytotoxicity: at 92.2 µM (top of the series);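 further: plate controls were DMSO alone for no effect and tamoxifen control for full effect; nearly all actives have a fitted effect of over 45% in size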
Method in brief: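 Mouse neuroblastoma N2a cells, 1500/well, exposed to compounds 40 h at 37 °C in complete medium. Viability measured as cellular ATP by CellTiter-Glo luminescence; AC50 from Hill fits of concentration-response.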

[2] = Cellular Toxicity (caspase-3) Jurkat (AID 655); conditions: Jurkat caspase-3 activation, luminescence; caspase-3 activation: at 92.2 µM (top of the series), DMSO = 0%, tamoxifen = 100%;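 further: cells exposed to compound for 16 h at 37 °C before reading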
Method in brief: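 5000 Jurkat cells/well; compound 16 hr, 37 °C; Caspase-Glo 3/7 added, 20 min RT; luminescence read. Norm: DMSO = 0%, tamoxifen 100 uM = 100%. AC50, Hill model.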

[3] = Cellular Toxicity (caspase-3) BJ (AID 658);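 further: 0% = DMSO basal and 100% = 10 µM staurosporine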
Method in brief: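 Luminescent aminoluciferin-substrate cleavage reports caspase 3/7 activity in normal human BJ fibroblasts after 16 hr compound exposure at 37 °C. Normalized to DMSO (basal) and 10 uM staurosporine (100%); AC50 from Hill fit of concentration-response.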

[4] = Cellular Toxicity (caspase-3) MRC-5 (AID 659);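 further: cells exposed to compound for 16 h at 37 °C; 0% = DMSO basal and 100% = 10 µM staurosporine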
Method in brief: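 Luminescence from caspase-cleaved aminoluciferin substrate (Caspase-Glo 3/7, 1 hr RT) reports caspase 3/7 activity in MRC-5 lung fibroblasts after 16 hr compound exposure. Normalized to DMSO basal and 10 uM staurosporine as 100%; AC50 from Hill fits.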

[5] = MultiTox-Fluor Cytotoxicity Assay - LYMP1-001 - Dead Cells (AID 946)
Method in brief: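 Cytotoxicity as increased dead-cell protease fluorescence (bis-AAF-R110, 485/520 nm), read 60 min after MultiTox-Fluor reagent. Human lymphoblastoid line exposed 16 h; Hill-fitted AC50, with DMSO as 0% and 15 uM tetraoctylammonium bromide as 100%.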

[6] = Cell Viability - LYMP1-003 - Assay at 24 hr (AID 963);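 further: plate controls were DMSO only for no effect and tetraoctylammonium bromide positive control for full effect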
Method in brief: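 Human lymphoblastoid LYMP1-003 cells, 2500/well, treated 24 h at 37 C in complete medium. Viability read as intracellular ATP by CellTiter-Glo luminescence after 30 min at room temperature; AC50 from Hill-equation fits of qHTS concentration-response.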

[7] = Cell Viability - LYMP1-003 - Assay at 40 hr (AID 964); further: on the % scale 0 is the no-effect control and ±100 the full control effect; nearly all actives have a fitted effect of over 60% in size
Method in brief: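 LYMP1-003 human lymphoblastoid cells, 2500/well, preincubated 5 h at 37 C, then treated with compound for 40 h at 37 C. Intracellular ATP read by CellTiter-Glo luminescence after 30 min at room temperature; AC50 from Hill-equation fits.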

[8] = Cell Viability - LYMP2-004 (AID 966);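 further: plate controls were DMSO only for no effect and tetraoctylammonium bromide control for full effect; nearly all actives have a fitted effect of over 65% in size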
Method in brief: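 Lymphoblastoid LYMP2-004 cells, 2500 per well, were preincubated for 5 hr and then treated with compound for 24 h at 37 C in complete medium. Viability was read as cellular ATP by CellTiter-Glo luminescence, and AC50 values were taken from Hill fits to concentration-response data.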

[9] = Cell Viability - LYMP2-011 (AID 969);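 further: 0% = DMSO only and full inhibition = 92 µM tetraoctylammonium bromide; nearly all actives have a fitted effect of over 60% in size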
Method in brief: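 2500 cells/well in complete medium, compound-treated 24 h at 37 C. Viability read as intracellular ATP by CellTiter-Glo luminescence after 30 min at room temperature. AC50 from Hill fits of qHTS concentration-response data.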

[10] = Cell Viability - LYMP2-021 (AID 974);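 further: compound exposure lasts 24 hours at 37 °C; on the % scale 0 is the no-effect control and ±100 the full control effect; nearly all actives have a fitted effect of over 55% in size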
Method in brief: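 Human lymphoblastoid LYMP2-021 cells, 2500/well in complete medium, treated 24 hours at 37 C. Intracellular ATP by CellTiter-Glo luminescence (30 min, RT); AC50 from Hill fits of concentration-response.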

[11] = Cell Viability - LYMP2-010 (AID 981); further: on the % scale 0 is the no-effect control and ±100 the full control effect; nearly all actives have a fitted effect of over 55% in size
Method in brief: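 Human lymphoblastoid LYMP2-010 cells (2500/well) treated 24 h at 37 C in complete medium; viability read as intracellular ATP by CellTiter-Glo luminescence. AC50 from Hill fits of concentration-response data; tetraoctylammonium bromide positive control.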

[12] = Cell Viability - LYMP2-014 (AID 983);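 further: plate controls were DMSO only for no effect and 92 µM tetraoctylammonium bromide for full effect; nearly all actives have a fitted effect of over 50% in size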
Method in brief: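 LYMP2-014 human lymphoblastoid cells, 2500/well, treated 24 h at 37 C in complete medium; viability by CellTiter-Glo ATP luminescence after 30 min at room temperature. AC50 from Hill fits of qHTS concentration-response; tetraoctylammonium bromide positive control.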

[13] = Cell Viability - LYMP2-016 (AID 984); further: on the % scale 0 is the no-effect control and ±100 the full control effect; nearly all actives have a fitted effect of over 55% in size
Method in brief: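 Cells were seeded at 2500 per well and rested 5 hr before a 24 hr compound exposure at 37 C. Viability was then gauged as cellular ATP by luciferase luminescence, with AC50 values fitted to the Hill equation.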

[14] = Cell Viability - LYMP2-018 (AID 985);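 further: plate controls were DMSO only for no effect and tetraoctylammonium bromide at 92 µM for full effect; nearly all actives have a fitted effect of over 50% in size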
Method in brief: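 Human lymphoblastoid LYMP2-018 cells, 2500/well, settled 5 hr at 37 C then exposed to compound 24 hr at 37 C; intracellular ATP measured by CellTiter-Glo luminescence. AC50 from Hill-equation concentration-response fits.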

[15] = Cell Viability - LYMP2-024 (AID 988);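 further: plate controls were DMSO only for no effect and 92 µM tetraoctylammonium bromide for full effect; nearly all actives have a fitted effect of over 60% in size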
Method in brief: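 Human lymphoblastoid LYMP2-024 cells (2500/well) rested 5 hr, then treated with compound for 24 hr at 37 C in complete medium. Viability was measured as intracellular ATP by CellTiter-Glo luminescence. AC50 values came from Hill-equation fits.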

[16] = biological target: Peroxisome proliferator-activated receptor delta (Homo sapiens) (UniProt Q03181); assay: qHTS assay for small molecule agonists of peroxisome proliferator-activated receptor delta signaling (AID 588534; calls by dose curve;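 further: 0% = DMSO basal wells and 100% = positive control agonist at 10 µM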)
Sequence of Peroxisome proliferator-activated receptor delta (Homo sapiens) (Q03181 whole entry, looked up): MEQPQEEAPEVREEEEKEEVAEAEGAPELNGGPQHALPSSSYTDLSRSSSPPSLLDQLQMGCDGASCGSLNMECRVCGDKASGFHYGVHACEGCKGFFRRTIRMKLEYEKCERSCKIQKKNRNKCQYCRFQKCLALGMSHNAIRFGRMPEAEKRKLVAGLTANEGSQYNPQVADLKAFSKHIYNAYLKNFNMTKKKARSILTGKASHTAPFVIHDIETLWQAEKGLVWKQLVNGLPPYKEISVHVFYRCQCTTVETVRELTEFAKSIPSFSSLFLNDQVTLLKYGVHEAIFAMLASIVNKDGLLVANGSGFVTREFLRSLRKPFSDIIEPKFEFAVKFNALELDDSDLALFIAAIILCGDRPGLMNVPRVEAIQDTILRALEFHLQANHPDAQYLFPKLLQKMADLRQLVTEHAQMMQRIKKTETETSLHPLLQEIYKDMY
Method in brief: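 Cells carrying a PPAR-delta beta-lactamase reporter were treated with compounds for 18 h at 37 °C in agonist mode. CCF4 fluorescence was read after 2 h; EC50 and efficacy from Hill fits.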

[17] = qHTS assay for small molecule activators of the p53 signaling pathway (AID 651743; active means well fitted activation curve with a large enough effect in the signal ratio, not every such curve was filed as active; the % refers to the signal ratio; further: % of control where 0% means no effect); conditions: HCT-116 p53RE-bla, beta-lactamase FRET ratio, 16 h; activation: active compounds read high
Method in brief: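 Cell-based beta-lactamase reporter (p53 response elements, HCT-116 background). After a 5-hour preincubation, cells received compound for 16 hours at 37 C; substrate development ran 2 hours at room temperature.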

[18] = qHTS assay for small molecule agonists of the antioxidant response element (ARE) signaling pathway measured by Nrf2-dependant transcriptional activity (AID 720636; active means well fitted curve in the direction sought with a large enough effect in the repeat runs; an effect the other way counts as inactive or inconclusive; further: % of control where 0% means no effect)
Method in brief: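 Quantitative HTS format in HepG2 cells stably expressing an ARE-luciferase reporter; 16 hr compound treatment at 37 C, luciferase signal detected with ONE-Glo.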

[19] = qHTS assay for small molecule activators of the human pregnane X receptor (PXR) signaling pathway (AID 720659; call rule not given here; further: 0% is about no effect)
[20] = MultiTox-Fluor Cytotoxicity Assay - LYMP1-003 - Live Cells (AID 962);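 further: 0% = DMSO only and full loss = 92 µM tetraoctylammonium bromide; cytotoxic hits lower the live-cell protease signal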
Method in brief: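 LYMP1-003 lymphoblastoid cells, 2500/well in complete medium, treated 16 h at 37 C; live-cell protease cleavage of GF-AFC read by fluorescence (Ex/Em 405/510) after 60 min reagent; AC50 from Hill fits of concentration-response.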

N#CCCCCC#N
inactive: Potency [1] | caspase-3 activation [2] -0.898% | outcome [3] | outcome [4] | outcome [5] | outcome [6] | Potency [7] | Potency [8] | Potency [9] | Potency [10] | Potency [11] | Potency [12] | Potency [13] | Potency [14] | Potency [15] | outcome [16] | activation [17] -0.437% | Potency [18] | outcome [19]

C/C=C/CC#N
inactive: Potency [1] | caspase-3 activation [2] 0.734% | outcome [4] | outcome [5] | outcome [6] | Potency [7] | Potency [8] | Potency [9] | Potency [10] | Potency [12] | Potency [14] | Potency [15] | outcome [16] | activation [17] -0.715% | Potency [18] | outcome [19]

CC(=O)[O-].CC(=O)[O-].CC(=O)[O-].[Cr+3]
inactive: Potency [1] | caspase-3 activation [2] 0.251% | outcome [3] | outcome [4] | outcome [5] | outcome [20] | Potency [7] | Potency [9] | Potency [11] | Potency [12] | Potency [13] | Potency [14] | Potency [15] | Potency [18]

Clc1cccc(Cl)c1Cl
inactive: Potency [1] | caspase-3 activation [2] -0.0806% | outcome [3] | outcome [4] | outcome [5] | outcome [20] | Potency [8] | Potency [9] | Potency [10] | Potency [11] | Potency [12] | Potency [13] | Potency [14] | Potency [15] | outcome [16] | Potency [18] | outcome [19]

CC(C#N)CCC#N (centres undefined)
inactive: caspase-3 activation [2] 0.213% | outcome [3] | outcome [4] | outcome [5] | outcome [6] | Potency [7] | Potency [8] | Potency [9] | Potency [10] | Potency [11] | Potency [12] | Potency [13] | Potency [14] | Potency [15] | outcome [16] | activation [17] -0.507% | outcome [19]

CCOS(C)(=O)=O
inactive: outcome [3] | outcome [4] | outcome [5] | outcome [20] | outcome [6] | Potency [7] | Potency [8] | Potency [9] | Potency [10] | Potency [13] | Potency [15] | outcome [16] | activation [17] -2.6% | Potency [18] | outcome [19]

Cc1ccc(N)cc1N
inactive: Potency [1] | caspase-3 activation [2] -0.424% | outcome [3] | outcome [4] | outcome [5] | outcome [20] | Potency [8] | Potency [9] | Potency [10] | Potency [11] | Potency [12] | Potency [13] | Potency [14] | outcome [16] | activation [17] -3.51% and -0.675% | Potency [18] | outcome [19]

N#CCBr
inactive: Potency [1] | outcome [4] | outcome [5] | outcome [20] | outcome [6] | Potency [7] | Potency [8] | Potency [9] | Potency [10] | Potency [11] | Potency [12] | Potency [13] | Potency [14] | Potency [15] | outcome [19]

CCOC(=O)C1OC1(C)c1ccccc1 (centres undefined)
inactive: Potency [1] | outcome [3] | outcome [4] | outcome [5] | outcome [20] | outcome [6] | Potency [7] | Potency [8] | Potency [9] | Potency [10] | Potency [11] | Potency [13] | Potency [14] | Potency [15] | activation [17] -3.07% | Potency [18]

O=C(O)c1cc(Cl)ccc1Cl
inactive: Potency [1] | caspase-3 activation [2] 0.232% | outcome [3] | outcome [4] | outcome [5] | outcome [20] | outcome [6] | Potency [8] | Potency [10] | Potency [11] | Potency [12] | Potency [13] | Potency [14] | Potency [15] | outcome [16] | activation [17] -4.12% | outcome [19]

O=P(OCCCl)(OCCCl)OCCCl
inactive: Potency [1] | caspase-3 activation [2] -1.25% | outcome [3] | outcome [4] | outcome [20] | outcome [6] | Potency [7] | Potency [8] | Potency [10] | Potency [11] | Potency [12] | Potency [13] | Potency [14] | outcome [16] | activation [17] -2.67% | Potency [18] | outcome [19]

CCCCOCC1CO1 (centres undefined)
inactive: Potency [1] | caspase-3 activation [2] -0.958% | outcome [3] | outcome [4] | outcome [5] | outcome [6] | Potency [9] | Potency [10] | Potency [11] | Potency [14] | Potency [15] | outcome [16] | activation [17] -1.31% | Potency [18] | outcome [19]

ClCCOCCCl
inactive: outcome [3] | outcome [4] | outcome [20] | outcome [6] | Potency [7] | Potency [9] | Potency [10] | Potency [11] | Potency [12] | Potency [13] | Potency [15] | outcome [16] | activation [17] -1.88% | Potency [18] | outcome [19]

BrCCc1ccccc1
inactive: Potency [1] | caspase-3 activation [2] 1.89% | outcome [3] | outcome [4] | outcome [5] | outcome [20] | outcome [6] | Potency [7] | Potency [8] | Potency [10] | Potency [11] | Potency [12] | Potency [13] | Potency [14] | Potency [15] | outcome [16] | activation [17] -5.87% | Potency [18] | outcome [19]

Brc1cccc(-c2ccccc2)c1
inactive: outcome [3] | outcome [4] | outcome [5] | outcome [20] | outcome [6] | Potency [7] | Potency [8] | Potency [10] | Potency [12] | Potency [13] | Potency [15] | Potency [18] | outcome [19]

O=C(O)CCl
inactive: caspase-3 activation [2] -0.292% | outcome [4] | outcome [5] | outcome [20] | outcome [6] | Potency [8] | Potency [10] | Potency [11] | Potency [12] | Potency [13] | Potency [15] | outcome [19]

c1ccc2c(c1)CCNC2
inactive: Potency [1] | caspase-3 activation [2] 0.933% | outcome [4] | outcome [20] | outcome [6] | Potency [7] | Potency [8] | Potency [10] | Potency [11] | Potency [12] | Potency [13] | Potency [14] | outcome [16] | activation [17] -2.09% | outcome [19]
